From PubChem BioAssay
Compounds with a hit are over-represented: about 3.4% of the library has one in this group of screens.
miR-122 sensor: miR-122 Renilla sensor signal increase in Huh7, primary screen, miR-122 inhibitor project, cell-based, single point, plate reader; hit rate 0.3% among 340,000; activation (reporter increase), % at 12.5 µM; AID 602342, 2012; Huh7 miR-122 Renilla luciferase sensor, 48 h; neutral wells = 0, positive control = 100;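 active means mean replicate activation score at least 90 and every replicate individually at or above 90; inconclusive means only one of the two criteria met; inactive means neither criterion met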;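 further: higher luciferase means less miR-122 activity so hits act as miR-122 inhibitors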
HIV Env fusion: inhibitors of HIV-1 Env-driven cell-cell fusion, primary screen, HeLa-JRFL effector, CEM21 target cells, luciferase; inhibition, % at 12.3 µM; hit rate 1.1% among 360,000;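 active means mean replicate inhibition score of at least 50 and every replicate individually at or above 50; inconclusive means only one of the two criteria met; inactive means mean below 50 and not all replicates reaching 50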;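 further: 0% = plate neutral controls and 100% = maraviroc near 300 nM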
MITF act: activators of MITF-driven TRPM1 promoter reporter, primary screen, cell-based, SK-MEL-5, luciferase, single point; SK-MEL-5 TRPM1-promoter luciferase, 24 h; % of positive control, neutral wells = 0; activation, % at 12.5 µM; hit rate 0.75% among 300,000; AID 588334, 2011;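 active means mean activation of at least 80% with every replicate also reaching 80%; inconclusive means mean reaches 80% but some replicate falls short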;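 further: 0% = neutral control wells and 100% = parthenolide positive control wells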
esBAF inh: Bmi1 luciferase reporter increase in mESCs, primary screen, esBAF inhibitor project, mouse ES cells, Bmi1 luciferase knock-in, single point. reporter increase, % at 12.5 µM. hit rate 2% among 350,000. 24 h; 100% = twice the neutral-well signal; in the data active means activation above about 40%; inconclusive means no clear call, values can overlap the other calls;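 further: 0% = median of the plate's neutral control wells and 100% = double that signal; a rise in the Bmi1 reporter signal indicates esBAF inhibition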
Wnt act: Wnt/beta-catenin pathway activators, primary screen, cell-based, plate reader, single point. Wnt/beta-catenin reporter cell assay, activator. activation, % at 9.35 µM. hit rate 1.2% among 300,000; in the data active means activation above about 30%, passing the limit was not always enough; inconclusive means no clear call, values can overlap the other calls;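 further: 0% = neutral control wells and 100% = positive control wells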
An asterisk follows results filed as active; [ ] = another dose, or the depositor's remark.

What do the screens show for `O=[N+]([O-])c1ccc(N/N=C/c2c[nH]c3ccccc23)c(S(=O)(=O)Nc2ccc(Cl)cc2)c1`?
miR-122 sensor: 162.0*; HIV Env fusion: 12.8; MITF act: -6.7; esBAF inh: 1.7

Results for COc1ccc(Nc2nc(C)c3ccccc3n2)cc1 ?
miR-122 sensor: 1.8; MITF act: 60.2; esBAF inh: 75.4*

How did CSCCC(NC(=O)c1ccccc1Br)C(=O)NC(C)CCc1ccccc1 (stereo unspecified) do in these assays?
HIV Env fusion: 64.0*; MITF act: 11.4; esBAF inh: -6.5; Wnt act: -0.9

What do the screens show for `Cc1cc(C)c(C)c(S(=O)(=O)Nc2ccc(C(N)=O)cc2)c1C`?
HIV Env fusion: 3.1; MITF act: 10.2; Wnt act: -0.7

What do the screens show for `O=C(O)c1ccc(N/N=C/c2cn(Cc3ccccc3F)c3ccccc23)cc1`?
miR-122 sensor: 22.6; HIV Env fusion: -98.3; MITF act: 72.8; esBAF inh: 53.8*; Wnt act: 13.0

How did Cc1ccc(S(=O)(=O)N(C)C[C@H]2Oc3ccc(NC(=O)NC4CCCCC4)cc3CC(=O)N([C@@H](C)CO)C[C@H]2C)cc1 do in these assays?
miR-122 sensor: -2.6[16.7 µM]; esBAF inh: 7.4

Results for O=C(Nc1ccccc1)Nc1cccc(Cl)c1 ?
miR-122 sensor: -1.5; HIV Env fusion: -87.7; MITF act: 54.7; esBAF inh: 52.4*

How did Cc1ccc(OC(C)C(=O)Nc2ccc(C)c(S(=O)(=O)Nc3ccc(C)cc3C)c2)cc1 (stereo unspecified) do in these assays?
miR-122 sensor: 195.7*; HIV Env fusion: 12.8; MITF act: -3.8; esBAF inh: 9.4

Results for COc1ccccc1CNC(=O)C[C@H]1CC[C@H]2[C@@H](COC[C@@H](O)CN2C(=O)Nc2ccc(Cl)cc2)O1 ?
miR-122 sensor: 3.9[16.7 µM]; esBAF inh: 37.5

What do the screens show for `O=C1[C@H]2[C@@H](C3CC3)N3C(=O)CN(CC4CC4)C(=O)[C@@]3(Cc3ccccc3)[C@H]2C(=O)N1c1ccccc1`?
miR-122 sensor: -3.8; HIV Env fusion: 70.0*; MITF act: 8.4; esBAF inh: 1.9; Wnt act: -1.6

Results for O=C(/C=C/c1ccccc1Cl)NCCc1ccccc1 ?
miR-122 sensor: 8.5; MITF act: 87.2*; esBAF inh: 55.3*; Wnt act: -2.1

What do the screens show for `COc1ccc(COc2ccc3ccc(=O)oc3c2)cc1`?
miR-122 sensor: -6.5; HIV Env fusion: -69.3; MITF act: 118.2*; esBAF inh: 55.8*; Wnt act: 26.3

What do the screens show for `O=C(NCCc1ccccc1)c1cccc(Br)c1`?
miR-122 sensor: -2.3; HIV Env fusion: -39.5; esBAF inh: 53.4*; Wnt act: 14.7

What do the screens show for `C[C@@H]1CCCCO[C@H](CN(C)C(=O)Nc2ccc(C(F)(F)F)cc2)[C@H](C)CN([C@H](C)CO)C(=O)c2cc(NC(=O)Cc3ccccc3)ccc2O1`?
miR-122 sensor: -9.1[16.7 µM]; HIV Env fusion: 26.2[16.7 µM]; esBAF inh: 3.7

What do the screens show for `O=c1[nH]c2c(=O)[nH]cnc2nc1-c1ccccc1`?
HIV Env fusion: -1.8; Wnt act: -3.3

How did CC(=O)c1ccc([C@H]2C[C@@]34CN(C(=O)OC(C)(C)C)S(=O)(=O)[C@H]3C[C@H]2O4)cc1 do in these assays?
miR-122 sensor: -3.3; HIV Env fusion: 67.7*; MITF act: -7.7; esBAF inh: 4.3; Wnt act: -0.6

What do the screens show for `C/C=C/c1ccc([C@H]2[C@@H](CO)N(C(=O)NC(C)C)[C@H]2CN(C)C(=O)CC)cc1`?
miR-122 sensor: -50.0[16.7 µM]; esBAF inh: 3.1

What do the screens show for `COc1ccc(-c2cn[nH]c2-c2ccc(O)cc2O)cc1OC`?
miR-122 sensor: 1.1; HIV Env fusion: 6.5; MITF act: -10.1; esBAF inh: -4.5; Wnt act: -1.9

How did O=S(=O)(NCCC1=CCCCC1)c1cccc(Br)c1 do in these assays?
MITF act: 8.0; Wnt act: -0.1

How did COc1ccc(NC(=O)Nc2ccc3c(c2)C(=O)N([C@@H](C)CO)C[C@H](C)[C@@H](CN(C)S(=O)(=O)c2cccs2)O3)cc1 do in these assays?
miR-122 sensor: -6.0[16.7 µM]; HIV Env fusion: 10.4[16.7 µM]; esBAF inh: 3.4

Results for CCCCNS(=O)(=O)c1ccc2nc(SCC(=O)c3ccccc3OC)[nH]c2c1 ?
miR-122 sensor: inconclusive; MITF act: -14.7; esBAF inh: 2.6; Wnt act: -1.5

What do the screens show for `CC(=O)c1ccc(NC(=O)CCc2nnc3ccc(N4CCC5(CC4)OCCO5)nn23)cc1`?
miR-122 sensor: -4.9; HIV Env fusion: -41.8; MITF act: 31.3; esBAF inh: 54.0*; Wnt act: 12.5

What do the screens show for `COc1ccc(S(=O)(=O)Nc2cccc3c2O[C@H](CN(C)Cc2ccc(Oc4ccccc4)cc2)[C@H](C)CN([C@@H](C)CO)C3=O)cc1`?
miR-122 sensor: 33.9[16.7 µM]; HIV Env fusion: -20.6[16.7 µM]; esBAF inh: -0.9

Results for COc1ccc(NC(=O)CSc2nc(SC)ns2)cc1 ?
miR-122 sensor: -1.8; HIV Env fusion: -68.3; MITF act: 108.2*; esBAF inh: 56.4*; Wnt act: inconclusive

How did O=C(NC(=S)Nc1ccccc1)c1ccc(Br)o1 do in these assays?
miR-122 sensor: 6.9; HIV Env fusion: -21.9; MITF act: 53.0; esBAF inh: 45.0*; Wnt act: 49.9*

What do the screens show for `COc1ccc(NC(=O)Nc2ccc3c(c2)C(=O)N([C@@H](C)CO)C[C@H](C)[C@H](CN(C)S(=O)(=O)c2ccc(Cl)cc2)O3)cc1`?
miR-122 sensor: -4.1[16.7 µM]; HIV Env fusion: 65.9*[16.7 µM]; esBAF inh: 3.0

What do the screens show for `O=C(Nc1ccccc1)Nc1ccc2c(c1)[C@H]1C[C@H](CC(=O)N3CCCCC3)O[C@@H](CO)[C@H]1O2`?
miR-122 sensor: 2.3[16.7 µM]; HIV Env fusion: 52.6[16.7 µM]; esBAF inh: -7.1

What do the screens show for `C[C@@H]1CN([C@@H](C)CO)C(=O)c2cc(NC(=O)Cc3ccccc3)ccc2O[C@@H](C)CCCCO[C@@H]1CN(C)Cc1ccc(C(F)(F)F)cc1`?
miR-122 sensor: -23.8[16.7 µM]; HIV Env fusion: 30.6[16.7 µM]; esBAF inh: -4.9

How did CN1CCN(C(=O)C[C@H]2CC[C@@H]3[C@H](COC[C@@H](O)CN3Cc3ccc4c(c3)OCO4)O2)CC1 do in these assays?
miR-122 sensor: 1.5[16.7 µM]; esBAF inh: 1.8

Results for CCc1nc2ccccc2[nH]1 ?
miR-122 sensor: 0.7; MITF act: -10.0; esBAF inh: 1.6; Wnt act: 0.8

What do the screens show for `O=C(C[C@H]1CC[C@H]2[C@@H](COC[C@H](O)CN2CCC(F)(F)F)O1)NCc1ccc(Oc2ccccc2)cc1`?
miR-122 sensor: -0.4[16.7 µM]; HIV Env fusion: 56.4*[16.7 µM]; esBAF inh: -0.4

What do the screens show for `O=C(Nc1ccccc1)[C@@H]1[C@@H](CO)[C@@H]2Cn3c(cccc3=O)[C@@H]2N1C(=O)C1CCC1`?
miR-122 sensor: -2.3[16.7 µM]; esBAF inh: 4.8

What do the screens show for `Cn1cccc1/C=C1\SC(=O)N(c2ccccc2)C1=O`?
miR-122 sensor: -0.6; HIV Env fusion: -292.3; MITF act: 94.5*; Wnt act: 40.7*
